Consider 23 sequences from article PMC11006913.

Holding throughout (assay): PBM; 200 nM protein, PBS
Common to all, as to conditions: dsDNA, one strand shown

The target in experiment [1] is PRRX1 (Homo sapiens, UniProt P54821 80-166, F113S).
For experiment [2], the target named is HOXD13 (Homo sapiens, UniProt P35453 263-343, T313R).
For experiment [3], the target named is HOXD13 (Homo sapiens, UniProt P35453 263-343).
Experiment [4] addresses HOXD13 (Homo sapiens, UniProt P35453 263-343, T313A).
In experiment [5] the target is PRRX1 (Homo sapiens, UniProt P54821 80-166).
PRRX1 (Homo sapiens, UniProt P54821 80-166), sequence (P54821 80-166): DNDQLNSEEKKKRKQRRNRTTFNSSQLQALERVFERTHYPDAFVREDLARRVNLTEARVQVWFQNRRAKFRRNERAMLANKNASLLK

PRRX1 (Homo sapiens, UniProt P54821 80-166, F113S), sequence (P54821 80-166 F113S): as the sequence (P54821 80-166) above, with F34S counted along it
HOXD13 (Homo sapiens, UniProt P35453 263-343, T313A), sequence (P35453 263-343 T313A): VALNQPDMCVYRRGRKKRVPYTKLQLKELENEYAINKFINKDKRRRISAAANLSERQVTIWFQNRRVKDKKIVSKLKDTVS
HOXD13 (Homo sapiens, UniProt P35453 263-343, T313R), sequence (P35453 263-343 T313R): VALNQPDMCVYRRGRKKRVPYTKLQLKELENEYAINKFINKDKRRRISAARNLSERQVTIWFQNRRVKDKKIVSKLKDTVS
HOXD13 (Homo sapiens, UniProt P35453 263-343), sequence (P35453 263-343): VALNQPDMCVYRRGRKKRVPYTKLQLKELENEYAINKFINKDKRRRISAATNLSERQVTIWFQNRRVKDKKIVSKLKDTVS

With CCCAAAGG, the binding signal in the experiment with PRRX1 [1] is 9.18 upbm affinity estimate (log intensity, higher = more binding, comparable within an allelic series); with HOXD13 [2], 9.56 upbm affinity estimate (log intensity, higher = more binding, comparable within an allelic series); with HOXD13 [3] it was 9.54 upbm affinity estimate (log intensity, higher = more binding, comparable within an allelic series); in the experiment with HOXD13 [4] it was 9.58 upbm affinity estimate (log intensity, higher = more binding, comparable within an allelic series); in the experiment with PRRX1 [5] it was 9.15 upbm affinity estimate (log intensity, higher = more binding, comparable within an allelic series).

On to AACCAATT, for which the binding signal in the experiment with PRRX1 [1] was 10.4 upbm affinity estimate (log intensity, higher = more binding, comparable within an allelic series); in the experiment with PRRX1 [5], 12.6 upbm affinity estimate (log intensity, higher = more binding, comparable within an allelic series).

In the case of CAGAACCC, the binding signal with PRRX1 [1] is 9.51 upbm affinity estimate (log intensity, higher = more binding, comparable within an allelic series); in the experiment with PRRX1 [5] it was 9.39 upbm affinity estimate (log intensity, higher = more binding, comparable within an allelic series).

Regarding CCAAGCTC, the binding signal with PRRX1 [1] was 9.29 upbm affinity estimate (log intensity, higher = more binding, comparable within an allelic series); with PRRX1 [5], 9.43 upbm affinity estimate (log intensity, higher = more binding, comparable within an allelic series).

As to CCTGGAAC, the binding signal in the experiment with PRRX1 [1] is 9.61 upbm affinity estimate (log intensity, higher = more binding, comparable within an allelic series); with PRRX1 [5], 9.32 upbm affinity estimate (log intensity, higher = more binding, comparable within an allelic series).

On to CAATTCCC, for which the binding signal with PRRX1 [1] is 9.81 upbm affinity estimate (log intensity, higher = more binding, comparable within an allelic series); with PRRX1 [5], 11.3 upbm affinity estimate (log intensity, higher = more binding, comparable within an allelic series).

On to AATATGCC, for which the binding signal was 9.8 upbm affinity estimate (log intensity, higher = more binding, comparable within an allelic series) with PRRX1 [1] and 11.1 upbm affinity estimate (log intensity, higher = more binding, comparable within an allelic series) with PRRX1 [5].

On to CCAACACC, for which the binding signal with PRRX1 [1] is 9.31 upbm affinity estimate (log intensity, higher = more binding, comparable within an allelic series); with PRRX1 [5], 8.85 upbm affinity estimate (log intensity, higher = more binding, comparable within an allelic series).

For the sequence CAAATGAG, the binding signal with PRRX1 [1] is 10.1 upbm affinity estimate (log intensity, higher = more binding, comparable within an allelic series); with PRRX1 [5] it was 11.5 upbm affinity estimate (log intensity, higher = more binding, comparable within an allelic series).

Turning to GCGTGCCA, the binding signal is 9.08 upbm affinity estimate (log intensity, higher = more binding, comparable within an allelic series) with PRRX1 [1] and 9.45 upbm affinity estimate (log intensity, higher = more binding, comparable within an allelic series) in the experiment with PRRX1 [5].

With GCTCTTCC, the binding signal in the experiment with PRRX1 [1] was 9.47 upbm affinity estimate (log intensity, higher = more binding, comparable within an allelic series); with PRRX1 [5], 9.1 upbm affinity estimate (log intensity, higher = more binding, comparable within an allelic series).

Consider CCAGAGTC, for which the binding signal was 9.5 upbm affinity estimate (log intensity, higher = more binding, comparable within an allelic series) in the experiment with PRRX1 [1] and 9.46 upbm affinity estimate (log intensity, higher = more binding, comparable within an allelic series) with PRRX1 [5].

For the sequence CGCGTCAG, the binding signal in the experiment with PRRX1 [1] is 9.4 upbm affinity estimate (log intensity, higher = more binding, comparable within an allelic series); with PRRX1 [5] it was 9.26 upbm affinity estimate (log intensity, higher = more binding, comparable within an allelic series).

As for CCGGGGTC, the binding signal in the experiment with PRRX1 [1] is 9.27 upbm affinity estimate (log intensity, higher = more binding, comparable within an allelic series); in the experiment with PRRX1 [5], 9.54 upbm affinity estimate (log intensity, higher = more binding, comparable within an allelic series).

On to AATGAGGG, for which the binding signal in the experiment with PRRX1 [1] was 9.96 upbm affinity estimate (log intensity, higher = more binding, comparable within an allelic series); in the experiment with PRRX1 [5] it was 11.2 upbm affinity estimate (log intensity, higher = more binding, comparable within an allelic series).

With AATTCAGG, the binding signal with PRRX1 [1] was 9.89 upbm affinity estimate (log intensity, higher = more binding, comparable within an allelic series); with PRRX1 [5], 11.3 upbm affinity estimate (log intensity, higher = more binding, comparable within an allelic series).

Take CCGACCCC: the binding signal in the experiment with PRRX1 [1] was 9.1 upbm affinity estimate (log intensity, higher = more binding, comparable within an allelic series); with PRRX1 [5] it was 9.36 upbm affinity estimate (log intensity, higher = more binding, comparable within an allelic series).

GAAAGACC: the binding signal in the experiment with PRRX1 [1] is 9.56 upbm affinity estimate (log intensity, higher = more binding, comparable within an allelic series); with PRRX1 [5], 9.45 upbm affinity estimate (log intensity, higher = more binding, comparable within an allelic series).

Regarding AATAGGGT, the binding signal with PRRX1 [1] was 10.2 upbm affinity estimate (log intensity, higher = more binding, comparable within an allelic series); in the experiment with PRRX1 [5], 11.5 upbm affinity estimate (log intensity, higher = more binding, comparable within an allelic series).

In the case of CGACGTTA, the binding signal in the experiment with PRRX1 [1] is 9.76 upbm affinity estimate (log intensity, higher = more binding, comparable within an allelic series); in the experiment with PRRX1 [5], 11.1 upbm affinity estimate (log intensity, higher = more binding, comparable within an allelic series).

With ACGTCGCC, the binding signal with PRRX1 [1] was 9.31 upbm affinity estimate (log intensity, higher = more binding, comparable within an allelic series); with PRRX1 [5], 9.36 upbm affinity estimate (log intensity, higher = more binding, comparable within an allelic series).

For GACGTTGC, the binding signal was 9.46 upbm affinity estimate (log intensity, higher = more binding, comparable within an allelic series) with PRRX1 [1] and 9.38 upbm affinity estimate (log intensity, higher = more binding, comparable within an allelic series) with PRRX1 [5].

On to AGCACCCT, for which the binding signal with PRRX1 [1] was 9.32 upbm affinity estimate (log intensity, higher = more binding, comparable within an allelic series); with PRRX1 [5], 9.38 upbm affinity estimate (log intensity, higher = more binding, comparable within an allelic series).
